This excerpt belongs to a sample that is enriched for hits.
NOMO-1 viab: NOMO-1 AML cell viability reduction, primary screen, STK33 inhibitor project, CellTiter-Glo luminescence; AID 2330, 2010; inhibition, % (no concentration beside the values); actives 7.5% (n = 37,000); NOMO-1 AML viability, 72 h; in the data active = inhibition above about 80%
STK33 inh: STK33 kinase inhibitors, primary screen, biochemical, luminescence, ADP-Glo, MBP substrate; Serine/threonine-protein kinase 33 (Homo sapiens), Q9BYT3; inhibition, % at 12.5 µM; actives 0.44% (n = 27,000); AID 2322, 2010; in the data active = inhibition above about 20%
Target sequence (Q9BYT3 whole entry, looked up): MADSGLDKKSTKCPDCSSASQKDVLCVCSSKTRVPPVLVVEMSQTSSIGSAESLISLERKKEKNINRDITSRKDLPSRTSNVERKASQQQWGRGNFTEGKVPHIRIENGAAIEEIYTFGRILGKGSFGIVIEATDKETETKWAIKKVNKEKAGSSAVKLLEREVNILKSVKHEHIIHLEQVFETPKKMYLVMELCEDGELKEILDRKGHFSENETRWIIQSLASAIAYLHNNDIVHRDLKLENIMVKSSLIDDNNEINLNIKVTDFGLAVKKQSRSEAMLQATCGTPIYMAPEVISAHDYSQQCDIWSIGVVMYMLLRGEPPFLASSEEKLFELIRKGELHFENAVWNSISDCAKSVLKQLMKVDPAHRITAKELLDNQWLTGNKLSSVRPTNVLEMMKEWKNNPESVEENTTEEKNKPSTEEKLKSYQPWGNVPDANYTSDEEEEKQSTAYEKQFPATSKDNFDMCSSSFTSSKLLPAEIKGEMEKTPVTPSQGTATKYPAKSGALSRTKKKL
PD-1 reverse act: activators reversing PD-1 mediated T-cell inhibition, primary screen, luminescence, primary human CD4 T cells, PD-L1 beads; 29,000 tested, under 10 active; AID 2316, 2010; CellTiter-Glo 96 h; activation, % (no concentration beside the values); call rule not given here
A number is an active result; . = inactive; ? = inconclusive; / = no result given.

SMILES	NOMO-1 viab	STK33 inh	PD-1 reverse act
CC1OC(Oc2cc(O)c(C3OC(C)C(O)C(O)C3O)c3oc(-c4ccc(O)cc4)cc(=O)c23)C(O)C(O)C1O (stereo not drawn)	/	.	/
COc1ccc(NC(=O)Nc2cccc3c2O[C@H](CN(C)Cc2ccc4c(c2)OCO4)[C@H](C)CN([C@H](C)CO)C3=O)cc1	.	/	.
Cn1nc(C(C)(C)C)cc1N	.	/	.
O=C(CSc1nc2ccccc2s1)Nc1cccc(Cl)c1Cl	.	.	/
CC(=O)c1ccccc1OC(=O)CCN1C(=O)C2C3c4ccccc4C(c4ccccc43)C2C1=O (stereo not drawn)	.	.	/
COc1cc(O)c2c(=O)c(O[C@@H]3O[C@H](CO[C@@H]4O[C@@H](C)[C@H](O)[C@@H](O)[C@H]4O)[C@@H](O)[C@H](O)[C@H]3O)c(-c3ccc(O)c(O)c3)oc2c1	/	.	/
COc1ccc(OC)c(S(=O)(=O)N2CCC(C(=O)Nc3ccc(OC)c(Cl)c3)CC2)c1	.	.	.
C[C@@H]1CN([C@H](C)CO)C(=O)c2cccc(NC(=O)C3CCCCC3)c2O[C@@H]1CN(C)Cc1ccc(Cl)c(Cl)c1	.	/	.
CC1CC(NC(=S)NCc2csc3ccccc23)CC(C)(C)C1 (stereo not drawn)	109	/	.
CCOC(=O)CCS(=O)(=O)c1nc(-c2ccccc2)cc(C(F)(F)F)n1	115	.	.
COc1cccc(N(CC(=O)Nc2c(C)n(C)n(-c3ccccc3)c2=O)S(C)(=O)=O)c1	.	.	.
O=C(CSc1nc2sccc2c(=O)[nH]1)Nc1ccccc1	.	.	/
COC(=O)c1ccc(C(=O)OC)c(NC(=O)CSc2nc(C)cc(C)n2)c1	.	.	.
NC(=O)CN(c1ccccc1)S(=O)(=O)c1ccc(F)cc1	.	.	/
Cc1ccc(NC(=O)c2cccc(S(=O)(=O)Nc3cccc(C(=O)O)c3)c2)cc1	.	.	/
COc1ccc(NC(=O)CSc2nccc(C)n2)cc1	.	.	/
C[C@H](CO)N1C[C@H](C)[C@H](CN(C)Cc2ccc(Oc3ccccc3)cc2)Oc2c(NS(=O)(=O)c3ccc(F)cc3)cccc2C1=O	84	/	.
COc1ccc(-n2ncc(NC(=O)Nc3ccc4c(c3)OCCCO4)c2C)cc1	.	/	.
CCC(C)C1=NN(C(=O)c2ccccc2)C(O)(C(=O)OC)C1 (stereo not drawn)	.	/	.
O=C(CSc1nc(-c2ccc(Cl)cc2)cc(C(F)(F)F)n1)c1ccccc1	.	.	.
C[C@H](CO)N1C[C@H](C)[C@H](CN(C)Cc2ccc(C(F)(F)F)cc2)Oc2ccc(NC(=O)Nc3ccc4c(c3)OCO4)cc2CC1=O	103.9	/	/
C[C@@H]1CN([C@H](C)CO)C(=O)c2cc(NC(=O)CCC(F)(F)F)ccc2O[C@@H]1CN(C)Cc1ccc(C(=O)Nc2ccccc2N)cc1	104	/	.
C[C@H]1CN([C@@H](C)CO)C(=O)c2cccc(NC(=O)CCCCCC(=O)Nc3ccccc3N)c2O[C@@H]1CN(C)Cc1ccc2c(c1)OCO2	121	/	.
Fc1cccc(Cl)c1CSc1ccccc1C1=NCCCN1	.	/	.
O=C(COc1ccc(Br)cc1Cl)Nc1ccccc1CO	.	.	.
SMILES	NOMO-1 viab	STK33 inh	PD-1 reverse act
CC1(C)C(=O)C=CC2(C)C1CC(O)C1(C)C3=CCC(c4ccoc4)C3(C)CCC21 (stereo not drawn)	119	.	.
CC(C)(O)C1Oc2cc3occ(-c4ccc(O)cc4)c(=O)c3c(O)c2C1O (stereo not drawn)	.	.	.
C[C@@H]1CN([C@H](C)CO)C(=O)c2cccc(NC(=O)c3nc4ccccc4s3)c2O[C@H]1CN(C)Cc1ccc2c(c1)OCO2	98	/	.
COC(=O)c1c2ccccc2c(C)c2ccccc12	?	.	.
O=C(Nc1ccc(Cl)cc1Cl)NC(Cc1ccc(O)cc1)C(=O)O (stereo not drawn)	.	.	.
COC(=O)c1c(-c2ccccc2)csc1NC(=O)c1cc2cccc(OC)c2oc1=O	.	.	.
Cc1noc(C)c1S(=O)(=O)Nc1ccc2c(c1)C(=O)N([C@H](C)CO)C[C@H](C)[C@@H](CN(C)Cc1ccccc1)O2	.	/	.
COc1ccc(-c2cc3cc(OC)c(OC)cc3c(Cc3ccccc3)n2)cc1	.	/	.
CCn1c(SCC(=O)Nc2ccc(Cl)c(Cl)c2)nnc1-c1cc2cccc(OC)c2o1	100	.	/
Cc1[nH]c2ccccc2c1C(=O)CSc1nc2sc(C)c(C)c2c(=O)n1-c1ccccc1	100	.	.
COc1cccc(-c2cc(C(F)(F)F)n3nc(C(=O)Nc4c(C#N)cnn4C)cc3n2)c1	.	.	.
C[C@H](CO)N1C[C@H](C)[C@H](CN(C)Cc2ccc(C(=O)Nc3ccccc3N)cc2)Oc2ccc(NC(=O)Cc3cn(C)c4ccccc34)cc2C1=O	102	/	.
COCCNC(=O)c1c(NC(=O)c2ccccc2C)sc2c1CCCC2	.	.	.
CC(C)(C)NC(=O)Oc1ccc(Cl)cc1	.	/	.
C[C@H](CO)N1C[C@H](C)[C@H](CN(C)Cc2ccc(C(=O)Nc3ccccc3N)cc2)Oc2ccc(NC(=O)Nc3cccc4ccccc34)cc2CC1=O	141	/	.
Cc1ccc(-c2nn(C)c(=O)c3ccccc23)cc1S(=O)(=O)N1CCN(CCO)CC1	.	.	.
Nc1cc(N)cc(C(=O)OCN2C(=O)c3ccccc3C2=O)c1	.	/	.
C[C@H](CO)N1C[C@H](C)[C@H](CN(C)S(=O)(=O)c2ccccc2)Oc2ccc(NC(=O)Nc3ccc4c(c3)OCO4)cc2CC1=O	126	.	.
CC1(C)CC(=O)C2=C(C1)Nc1ccccc1N(C(=O)C(F)(F)F)C2c1ccc(Cl)cc1Cl (stereo not drawn)	87	/	.
CS(=O)(=O)N(CC(=O)Nc1ccc(Cl)c(C(F)(F)F)c1)c1cccc(Br)c1	/	.	/
CCN1C(=O)C=CC1=O	98	.	.
O=C(Nc1ccccc1[N+](=O)[O-])c1cccc(S(=O)(=O)Nc2ccc(F)cc2)c1	.	.	.
COc1ccccc1N(CC(=O)Nc1cccc([N+](=O)[O-])c1C)S(C)(=O)=O	.	.	.
